Legend:
Experiment in all cases: log2 ratio of Biotin-Ahx-Ub-VS probe labelling (fragment/DMSO); higher = less target engagement (more negative = stronger competition), active = hit call of the paper (q ≤ 0.05, log2 ratio ≤ -1)
Details in all cases: compound concentration: 200 uM; treatment time: 3 h
USP34 = USP34 (UniProt Q70CQ2)
Procedure, shortened: (§1)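 HEK293T lysate, 495 µg per sample in Tris/CHAPS/IGEPAL buffer with protease inhibitors, was treated in triplicate with fragment at 200 µM or vehicle for 3 h and then with Biotin-Ahx-Ub-VS at 0.5 µM final for 1 h. Labelled DUBs were NeutrAvidin-enriched, digested with LysC and trypsin, and run by diaPASEF LC-MS/MS. Spectronaut label-free quantities were global-median-normalised, and values are average log2 fragment/vehicle ratios by unpaired t-test on proteins with ≥2 unique peptides.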

USP36 = target: T1, USP36 (UniProt Q9P275)
T1 sequence (whole entry): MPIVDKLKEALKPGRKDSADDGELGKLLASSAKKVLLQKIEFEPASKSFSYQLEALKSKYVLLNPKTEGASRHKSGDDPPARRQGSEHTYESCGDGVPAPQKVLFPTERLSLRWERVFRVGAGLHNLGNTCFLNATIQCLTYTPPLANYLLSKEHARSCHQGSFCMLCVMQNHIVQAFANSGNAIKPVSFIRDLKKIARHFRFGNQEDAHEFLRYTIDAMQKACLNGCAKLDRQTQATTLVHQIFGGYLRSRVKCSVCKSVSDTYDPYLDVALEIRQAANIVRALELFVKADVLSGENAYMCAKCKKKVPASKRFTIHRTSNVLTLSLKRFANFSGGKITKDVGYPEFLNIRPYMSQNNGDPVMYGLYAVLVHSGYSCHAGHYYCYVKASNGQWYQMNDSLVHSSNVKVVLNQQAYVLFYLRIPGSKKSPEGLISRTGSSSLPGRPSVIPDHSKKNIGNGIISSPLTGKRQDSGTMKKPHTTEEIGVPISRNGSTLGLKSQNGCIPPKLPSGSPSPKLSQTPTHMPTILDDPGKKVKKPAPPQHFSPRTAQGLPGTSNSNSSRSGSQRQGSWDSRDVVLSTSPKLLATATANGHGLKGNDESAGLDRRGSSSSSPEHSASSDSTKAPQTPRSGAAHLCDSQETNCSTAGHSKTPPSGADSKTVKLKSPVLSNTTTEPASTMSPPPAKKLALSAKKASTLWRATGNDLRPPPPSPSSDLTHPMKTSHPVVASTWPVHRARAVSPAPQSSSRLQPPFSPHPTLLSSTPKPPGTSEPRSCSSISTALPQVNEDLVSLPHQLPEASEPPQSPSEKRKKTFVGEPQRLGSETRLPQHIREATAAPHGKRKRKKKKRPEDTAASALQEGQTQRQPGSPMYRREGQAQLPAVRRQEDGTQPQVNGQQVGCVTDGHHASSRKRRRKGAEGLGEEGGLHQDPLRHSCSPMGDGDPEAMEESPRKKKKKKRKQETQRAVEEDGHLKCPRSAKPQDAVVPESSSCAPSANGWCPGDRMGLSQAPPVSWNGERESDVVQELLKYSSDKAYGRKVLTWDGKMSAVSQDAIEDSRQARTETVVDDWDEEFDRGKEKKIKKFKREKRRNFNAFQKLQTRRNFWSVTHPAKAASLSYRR
Procedure, shortened: as §1

USP38 = target: T2, USP38 (UniProt Q8NB14)
T2 sequence (whole entry): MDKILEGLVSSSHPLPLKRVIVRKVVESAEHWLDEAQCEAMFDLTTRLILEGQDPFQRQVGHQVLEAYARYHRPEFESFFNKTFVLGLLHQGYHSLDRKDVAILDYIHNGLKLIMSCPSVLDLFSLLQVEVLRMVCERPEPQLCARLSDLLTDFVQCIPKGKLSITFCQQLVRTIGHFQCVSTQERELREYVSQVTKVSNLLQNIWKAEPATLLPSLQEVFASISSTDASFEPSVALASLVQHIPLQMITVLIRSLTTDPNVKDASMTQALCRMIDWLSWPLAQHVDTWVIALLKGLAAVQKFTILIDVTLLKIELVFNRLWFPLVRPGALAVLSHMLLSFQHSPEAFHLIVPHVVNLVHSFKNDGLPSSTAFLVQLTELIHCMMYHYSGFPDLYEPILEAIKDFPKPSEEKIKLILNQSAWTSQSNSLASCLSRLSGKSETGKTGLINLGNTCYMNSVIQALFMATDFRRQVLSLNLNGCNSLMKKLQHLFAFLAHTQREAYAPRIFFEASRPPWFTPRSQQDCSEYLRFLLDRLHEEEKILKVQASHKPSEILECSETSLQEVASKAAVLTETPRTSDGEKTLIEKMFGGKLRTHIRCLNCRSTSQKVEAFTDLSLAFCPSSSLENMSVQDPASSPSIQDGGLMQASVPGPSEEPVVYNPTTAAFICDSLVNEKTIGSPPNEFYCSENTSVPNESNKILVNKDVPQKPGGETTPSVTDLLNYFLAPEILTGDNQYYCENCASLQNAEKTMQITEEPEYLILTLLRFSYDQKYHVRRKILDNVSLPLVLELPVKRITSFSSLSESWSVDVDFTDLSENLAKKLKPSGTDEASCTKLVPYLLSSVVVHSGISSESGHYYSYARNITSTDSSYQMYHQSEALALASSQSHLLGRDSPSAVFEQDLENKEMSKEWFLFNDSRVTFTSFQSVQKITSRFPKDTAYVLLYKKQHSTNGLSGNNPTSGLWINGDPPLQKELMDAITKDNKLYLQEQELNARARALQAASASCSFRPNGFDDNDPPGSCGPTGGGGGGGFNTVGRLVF
Procedure, shortened: as §1

USP39 = target: T3, USP39 (UniProt Q53GS9)
T3 sequence (whole entry): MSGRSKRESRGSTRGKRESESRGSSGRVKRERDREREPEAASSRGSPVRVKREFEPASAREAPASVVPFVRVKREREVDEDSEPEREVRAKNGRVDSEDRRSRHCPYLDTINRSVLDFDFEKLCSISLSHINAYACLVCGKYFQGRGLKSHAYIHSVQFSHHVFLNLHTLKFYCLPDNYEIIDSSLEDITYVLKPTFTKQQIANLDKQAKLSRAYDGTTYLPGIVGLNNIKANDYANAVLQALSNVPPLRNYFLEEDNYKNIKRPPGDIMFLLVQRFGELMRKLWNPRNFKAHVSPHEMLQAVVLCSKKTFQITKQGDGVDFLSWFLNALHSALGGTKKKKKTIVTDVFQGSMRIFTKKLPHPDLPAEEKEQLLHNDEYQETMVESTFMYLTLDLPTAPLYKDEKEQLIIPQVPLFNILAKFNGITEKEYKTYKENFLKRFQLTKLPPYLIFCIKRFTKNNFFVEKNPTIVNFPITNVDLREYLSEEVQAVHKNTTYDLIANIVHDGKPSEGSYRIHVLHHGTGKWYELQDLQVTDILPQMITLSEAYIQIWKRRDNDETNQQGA
Procedure, shortened: as §1

USP4 = target: T4, USP4 (UniProt Q13107)
T4 sequence (whole entry): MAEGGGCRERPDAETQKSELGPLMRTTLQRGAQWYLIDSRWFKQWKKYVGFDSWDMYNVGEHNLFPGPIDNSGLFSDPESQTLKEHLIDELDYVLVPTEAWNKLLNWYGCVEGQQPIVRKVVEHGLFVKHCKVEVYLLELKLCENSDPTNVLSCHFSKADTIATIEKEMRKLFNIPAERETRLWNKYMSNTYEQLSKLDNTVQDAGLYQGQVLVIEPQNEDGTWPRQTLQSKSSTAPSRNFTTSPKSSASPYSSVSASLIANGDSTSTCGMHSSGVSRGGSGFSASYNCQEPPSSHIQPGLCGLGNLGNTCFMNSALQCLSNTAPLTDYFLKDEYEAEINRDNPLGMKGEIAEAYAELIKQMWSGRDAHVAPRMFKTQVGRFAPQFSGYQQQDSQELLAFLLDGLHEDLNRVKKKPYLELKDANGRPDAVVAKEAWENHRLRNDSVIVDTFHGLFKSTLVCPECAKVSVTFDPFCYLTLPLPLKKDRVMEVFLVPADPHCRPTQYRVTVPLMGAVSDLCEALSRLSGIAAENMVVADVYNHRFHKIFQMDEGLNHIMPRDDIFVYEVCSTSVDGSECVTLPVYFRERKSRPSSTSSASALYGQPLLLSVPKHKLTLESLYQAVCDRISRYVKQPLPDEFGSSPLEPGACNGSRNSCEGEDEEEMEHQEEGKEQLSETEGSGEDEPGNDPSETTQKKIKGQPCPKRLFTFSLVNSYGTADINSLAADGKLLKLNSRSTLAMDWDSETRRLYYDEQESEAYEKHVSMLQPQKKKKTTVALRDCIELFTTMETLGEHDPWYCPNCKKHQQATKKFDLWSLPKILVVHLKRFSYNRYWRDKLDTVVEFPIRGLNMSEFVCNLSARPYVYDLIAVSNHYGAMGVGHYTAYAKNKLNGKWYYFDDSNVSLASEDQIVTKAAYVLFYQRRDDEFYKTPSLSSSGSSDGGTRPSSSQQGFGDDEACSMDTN
Procedure, shortened: as §1

Measured: log2 ratio of Biotin-Ahx-Ub-VS probe labelling

USP34, sequence (Q70CQ2 whole entry, the tested form may be a part): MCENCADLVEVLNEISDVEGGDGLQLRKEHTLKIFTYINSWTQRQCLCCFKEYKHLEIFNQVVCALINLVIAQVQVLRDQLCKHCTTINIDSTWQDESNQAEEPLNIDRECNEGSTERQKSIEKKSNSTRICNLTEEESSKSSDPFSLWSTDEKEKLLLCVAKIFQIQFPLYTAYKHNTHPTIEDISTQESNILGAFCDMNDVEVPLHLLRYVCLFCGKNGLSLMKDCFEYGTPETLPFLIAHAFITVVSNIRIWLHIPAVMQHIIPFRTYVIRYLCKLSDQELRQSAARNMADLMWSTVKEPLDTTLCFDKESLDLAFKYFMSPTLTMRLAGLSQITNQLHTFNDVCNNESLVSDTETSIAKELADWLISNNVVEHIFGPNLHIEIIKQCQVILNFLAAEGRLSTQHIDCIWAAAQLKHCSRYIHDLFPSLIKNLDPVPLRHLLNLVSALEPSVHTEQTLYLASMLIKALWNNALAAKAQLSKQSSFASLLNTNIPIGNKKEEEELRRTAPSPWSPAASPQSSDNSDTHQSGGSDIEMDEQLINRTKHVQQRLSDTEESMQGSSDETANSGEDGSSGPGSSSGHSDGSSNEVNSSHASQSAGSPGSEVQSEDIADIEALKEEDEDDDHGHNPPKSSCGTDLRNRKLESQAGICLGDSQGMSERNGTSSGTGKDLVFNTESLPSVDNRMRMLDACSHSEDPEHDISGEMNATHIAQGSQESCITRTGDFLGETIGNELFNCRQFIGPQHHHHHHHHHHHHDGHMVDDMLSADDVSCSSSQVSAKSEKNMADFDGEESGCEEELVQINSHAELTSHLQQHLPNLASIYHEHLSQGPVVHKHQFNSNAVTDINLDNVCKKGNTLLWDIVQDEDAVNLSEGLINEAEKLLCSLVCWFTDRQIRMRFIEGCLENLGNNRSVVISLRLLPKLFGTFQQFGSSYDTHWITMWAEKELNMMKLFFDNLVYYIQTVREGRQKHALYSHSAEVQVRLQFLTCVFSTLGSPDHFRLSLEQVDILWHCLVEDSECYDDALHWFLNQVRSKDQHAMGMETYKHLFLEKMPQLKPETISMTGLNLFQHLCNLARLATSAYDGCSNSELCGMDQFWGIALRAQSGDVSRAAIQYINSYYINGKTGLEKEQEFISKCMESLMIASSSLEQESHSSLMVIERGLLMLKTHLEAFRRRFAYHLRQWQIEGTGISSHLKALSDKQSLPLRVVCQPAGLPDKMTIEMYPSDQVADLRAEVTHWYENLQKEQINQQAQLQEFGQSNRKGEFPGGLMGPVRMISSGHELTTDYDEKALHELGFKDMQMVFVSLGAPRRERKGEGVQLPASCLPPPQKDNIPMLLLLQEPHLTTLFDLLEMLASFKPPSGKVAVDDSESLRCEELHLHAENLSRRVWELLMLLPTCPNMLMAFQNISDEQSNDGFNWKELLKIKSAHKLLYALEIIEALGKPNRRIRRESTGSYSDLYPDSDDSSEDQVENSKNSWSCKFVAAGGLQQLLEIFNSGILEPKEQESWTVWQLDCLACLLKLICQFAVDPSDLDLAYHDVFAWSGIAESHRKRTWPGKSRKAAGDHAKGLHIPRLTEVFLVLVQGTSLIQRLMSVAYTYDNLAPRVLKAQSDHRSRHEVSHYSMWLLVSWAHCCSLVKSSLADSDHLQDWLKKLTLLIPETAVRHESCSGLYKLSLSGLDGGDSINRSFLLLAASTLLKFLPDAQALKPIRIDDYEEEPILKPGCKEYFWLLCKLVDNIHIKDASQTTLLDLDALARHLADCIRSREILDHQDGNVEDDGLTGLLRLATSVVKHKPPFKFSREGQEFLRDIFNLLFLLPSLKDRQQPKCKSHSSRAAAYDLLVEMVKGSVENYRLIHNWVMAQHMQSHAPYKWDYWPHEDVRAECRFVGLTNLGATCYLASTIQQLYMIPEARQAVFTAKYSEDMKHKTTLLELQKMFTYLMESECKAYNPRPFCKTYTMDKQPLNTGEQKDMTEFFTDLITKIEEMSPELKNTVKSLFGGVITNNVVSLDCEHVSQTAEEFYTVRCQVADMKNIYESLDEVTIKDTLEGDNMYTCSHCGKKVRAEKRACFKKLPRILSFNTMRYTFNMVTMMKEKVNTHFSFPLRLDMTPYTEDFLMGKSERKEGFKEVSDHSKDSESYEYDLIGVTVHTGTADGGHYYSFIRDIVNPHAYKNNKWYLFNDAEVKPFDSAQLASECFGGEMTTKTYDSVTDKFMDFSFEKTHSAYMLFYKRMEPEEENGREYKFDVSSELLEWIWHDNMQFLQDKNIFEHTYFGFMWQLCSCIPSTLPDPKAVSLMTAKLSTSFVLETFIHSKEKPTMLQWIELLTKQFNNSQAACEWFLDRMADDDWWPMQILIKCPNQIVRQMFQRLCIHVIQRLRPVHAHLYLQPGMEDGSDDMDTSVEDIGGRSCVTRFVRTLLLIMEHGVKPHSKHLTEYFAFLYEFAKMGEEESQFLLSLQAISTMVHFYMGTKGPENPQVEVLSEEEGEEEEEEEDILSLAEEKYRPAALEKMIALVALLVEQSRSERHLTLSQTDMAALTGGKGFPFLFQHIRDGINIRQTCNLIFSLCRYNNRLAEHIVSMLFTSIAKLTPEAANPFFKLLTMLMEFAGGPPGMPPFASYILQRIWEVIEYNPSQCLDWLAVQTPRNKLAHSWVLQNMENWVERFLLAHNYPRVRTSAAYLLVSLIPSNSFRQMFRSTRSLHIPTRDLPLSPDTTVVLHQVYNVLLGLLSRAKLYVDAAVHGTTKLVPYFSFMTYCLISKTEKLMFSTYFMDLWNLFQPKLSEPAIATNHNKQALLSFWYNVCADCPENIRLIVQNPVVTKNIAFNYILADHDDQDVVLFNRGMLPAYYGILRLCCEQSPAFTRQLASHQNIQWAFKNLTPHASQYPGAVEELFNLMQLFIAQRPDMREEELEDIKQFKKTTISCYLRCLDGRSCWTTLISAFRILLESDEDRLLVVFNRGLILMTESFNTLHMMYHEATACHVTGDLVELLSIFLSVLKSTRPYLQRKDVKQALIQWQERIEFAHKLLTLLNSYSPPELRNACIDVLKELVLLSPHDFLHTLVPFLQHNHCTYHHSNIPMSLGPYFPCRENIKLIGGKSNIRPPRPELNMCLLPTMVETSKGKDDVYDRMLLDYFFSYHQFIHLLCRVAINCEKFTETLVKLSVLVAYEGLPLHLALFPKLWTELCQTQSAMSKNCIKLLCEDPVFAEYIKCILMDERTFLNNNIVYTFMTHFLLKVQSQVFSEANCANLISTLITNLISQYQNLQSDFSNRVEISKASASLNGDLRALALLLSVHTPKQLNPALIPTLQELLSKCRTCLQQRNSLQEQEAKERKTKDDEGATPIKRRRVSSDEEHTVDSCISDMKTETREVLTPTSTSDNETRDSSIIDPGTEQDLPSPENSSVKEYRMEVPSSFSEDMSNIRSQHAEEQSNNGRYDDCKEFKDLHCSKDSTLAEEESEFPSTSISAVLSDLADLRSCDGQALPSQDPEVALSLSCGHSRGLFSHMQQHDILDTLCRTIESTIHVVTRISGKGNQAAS

Cc1nc(CNC(=O)CCl)c2ccccn12.Cl
inactive: USP34 -0.0794 | USP36 -0.09 | USP38 -0.0607 | USP39 0.302 | USP4 -0.0724

— the supplement of paper PMC11732987, “Enantioselective OTUD7B fragment discovery through chemoproteomics screening and high-throughput optimisation” (Communications Chemistry, 2025)
